Inconclusive results are not listed. Values without a mark were called inactive. The call rests on the fitted dose curve; in most records, active means well fitted inhibition curve with a large enough effect; inconclusive means small, poorly fitted or top-dose-only effect; inactive means flat fitted curve, though single readings scatter.
System: KB-3-1
Assay: Cytotoxic Profiling of Annotated Libraries Using Quantitative High-Throughput Screening (AID 1296008); further: nearly all actives have a fitted effect of over 60% in size
Conditions: Five cell lines viability, CellTiter-Glo ATP luminescence, 48-72 h; max response: hits give low values
Summary of the method: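 Compounds were pin-transferred onto cells and incubated 48 or 72 hr at 37 degree Celsius, 95% humidity. CellTiter-Glo was added, plates sat 10 min at room temperature, then ATP-coupled luminescence was imaged as the viability read-out.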
On the % scale 0 is the no-effect control and ±100 the full control effect.

How did the max response turn out when Oc1cc(O)cc(O)c1 was run?
Its max response is 3%.

With COc1ccc2c(c1)N(C[C@H](C)CN(C)C)c1ccccc1S2 as the compound, how does the max response read?
Its max response is -8.39%.

Which max response does the source give for NC(=O)[C@@H]1C[C@]2(NC(=O)NC2=O)c2cc(F)ccc2O1 here?
The max response was -7.8%.
